# Data as given in PubChem BioAssay.
# Values joined by “and” are separate entries in the source; they are usually repeats but may differ in a detail not shown here. Equal entries are not always repeated. Inconclusive results are not listed. Active and inactive are the calls of the source. Cut-off read from the data, not from the text of the source, unless noted: active = inhibition above about 80%; inactive = the rest.
# Assays:
# [1] = LFS_MB_2R medulloblastoma cell growth inhibition, synergistic combos for chromothripsis tumors, cisplatin combos (AID 1671457); details: LFS_MB_2R medulloblastoma cells, stronger effect = higher value;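 note: cells exposed to compound for four days before readout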
# [2] = UWB1.289_BRCA1 ovarian cancer growth, cell-based, BGB or cisplatin combinations (AID 1671459); details: UWB1.289 BRCA1 ovarian carcinoma, drug combinations, stronger effect = higher value
# [3] = human astrocyte viability loss, single and combined drugs, cytotoxicity control for chromothriptic childhood tumor combination screen, cell-based, BGB or cisplatin IC20 combos (AID 1671460); details: Human astrocytes, drug combinations, stronger effect = higher value;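 note: cells exposed to compounds for 96 hours before viability readout; 0% = vehicle and 100% = killing control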
# [4] = kinase inhibitors against Plasmodium liver-stage infection, cell-based, known kinase inhibitor set, luminescence, hepatoma host viability (AID 624392; call rule not given here;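 note: infected cells incubated roughly two days before readout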); details: Plasmodium liver stage in hepatoma cells, luciferase luminescence, concentration not given here; liver cell % of control: measured here: host liver cell viability; parasite % of control: stronger effect = lower value
# [5] = circadian clock period modulators, cell-based, LOPAC library, luminescence reporter (AID 2774; call rule not given here;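 note: values are relative to mean of DMSO wells on each plate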); details: circadian reporter cells, at 7 µM, actives lie on both sides
# [6] = tested on: Hepatitis C virus NS3 helicase; assay: HCV NS3 helicase inhibitors, primary screen, biochemical, fluorescence polarization, LOPAC1280 library (AID 687035; in the data active = inhibition above about 37%); details: Purified HCV NS3 helicase, Cy5-dT15 ssDNA binding fluorescence polarization; stronger effect = higher value; concentration not given here
# [7] = Cy5 fluorescence quenching or enhancement artefacts, artefact control for HCV NS3 helicase inhibitor project, biochemical, LOPAC1280 (AID 687037; call rule not given here); details: Cy5-DNA-NS3h complex fluorescence interference counterscreen
# [8] = phospholipid biosynthesis inhibitors in animal cells, primary screen, cell-based, LOPAC library, screen 4 (AID 1347384; call rule not given here); details: phospholipid biosynthesis inhibition screen, at 10 µM
# [9] = viability rescue of complex I mutant cybrids, primary screen, cell-based, galactose medium, ATP luminescence (AID 1645843;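 active = z-score of at least 1.8 in each of two replicates, scored against plate mean and spread of sample wells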;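 note: positive z means more ATP and so rescue of galactose-driven cybrid death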); details: complex I mutant cybrid cells, 72 h, stronger effect = higher value
# [10] = modifiers of HSF1 nuclear foci, imaging, Selleck Cancer Library (AID 1347162; in the data active = plate-normalised HSF1 focus index below about 0.46); details: human cells, at 10 µM; SSMD: measured here: HSF1 foci SSMD mean; cell count: measured here: cell number; plate-normalised HSF1 focus index: stronger effect = lower value
# [11] = liver-stage malaria parasite growth inhibition, primary screen, cell-based, HepG2, luciferase luminescence, HepG2 viability (AID 624349; in the data active = parasite load remaining mostly below about 12%, no sharp cut-off; inactive = mostly above about 10%;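 note: 100% = mean of DMSO negative control wells on the same plate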); details: P. berghei liver stage in HepG2, luciferase luminescence, concentration not given here; parasite load remaining: stronger effect = lower value; viability: measured here: HepG2 viability without parasites
# [12] = SU-DIPG-VI glioma cell viability, MIPE4.0 library, CellTiter-Glo luminescence, qHTS (AID 1347066; cut-off not given, nearly all actives have AC50 up to about 30 µM;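 note: cells exposed to compound for 48 hours before readout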); details: CellTiter-Glo ATP luminescence
# [13] = hESC survival regulators, cell-based (AID 493140; call rule not given here;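 note: cells exposed to compounds for four days before counting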); details: human embryonic stem cell survival screen; stronger effect = higher value
# [14] = inhibitors of Cryptococcus chitosan production, flow cytometry, Cibacron Brilliant Red staining (AID 1347148; call rule not given here;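 note: compound exposure lasted three days at 37 degrees C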); details: Cryptococcus neoformans chitosan, stronger effect = lower value; at 10 µM unless noted
# [15] = measured here: combination with cisplatin, at 0.5 µM
# [16] = measured here: combination with cisplatin, at 5 µM
# [17] = BGB combination, concentration series, at 5 µM
# [18] = cisplatin combination, concentration series, at 5 µM
# [19] = measured here: combo with BGB IC20, at 0.5 µM
# [20] = measured here: combo with cisplatin IC20, at 0.5 µM
compound,measurement,setting,value
N=C1CCCN1Cc1[nH]c(=O)[nH]c(=O)c1Cl,inhibition,[1]; at 0.5 µM,-11.5% (inactive)
same,inhibition,[1]; [15],-21.1%
same,inhibition,[1]; [16],-54.2%
same,inhibition,[2]; [17],3.78%
same,inhibition,[2]; at 0.5 µM,4.18% (inactive)
same,inhibition,[2]; [18],25.3%
same,inhibition,[3]; at 0.5 µM,0.72% (inactive)
same,inhibition,[3]; [19],12.6%
same,inhibition,[3]; [20],-10.8%
CCN1CCN(Cc2ccc(NC(=O)c3ccc(C)c(NC(=O)c4cncc(-c5cccs5)c4)c3)cc2C(F)(F)F)CC1,liver cell % of control,[4],83.9%
same,parasite % of control,[4],74.7% (inactive)
NC1CCC(N[C@@H]2C[C@H]2c2ccccc2)CC1 (some centres undefined),inhibition,[1]; at 0.5 µM,-35.8% (inactive)
same,inhibition,[1]; [15],-40%
same,inhibition,[1]; [16],-27.2%
same,inhibition,[2]; [17],-9.67%
same,inhibition,[2]; at 0.5 µM,0.86% (inactive)
same,inhibition,[2]; [18],21.2%
same,inhibition,[3]; at 0.5 µM,11.2% (inactive)
same,inhibition,[3]; [19],8.8%
same,inhibition,[3]; [20],10.6%
CC(=O)Nc1ccc(C(=O)Nc2ccccc2N)cc1,inhibition,[1]; at 0.5 µM,-12.7% (inactive)
same,inhibition,[1]; [15],-6.43%
same,inhibition,[1]; [16],50.6%
same,inhibition,[2]; [17],68.5%
same,inhibition,[2]; at 0.5 µM,-2% (inactive)
same,inhibition,[2]; [18],75.2%
same,inhibition,[3]; at 0.5 µM,17% (inactive)
same,inhibition,[3]; [19],9.55%
same,inhibition,[3]; [20],26.2%
C=C1[C@H](CO)[C@@H](O)C[C@@H]1n1cnc2c(=O)[nH]c(N)nc21,inhibition,[1]; at 0.5 µM,-6.88% (inactive)
same,inhibition,[1]; [15],-11.9%
same,inhibition,[1]; [16],-13.1%
same,inhibition,[2]; [17],-20.8%
same,inhibition,[2]; at 0.5 µM,-14% (inactive)
same,inhibition,[2]; [18],-7.68%
same,inhibition,[3]; at 0.5 µM,-13.6% (inactive)
same,inhibition,[3]; [19],-16.4%
same,inhibition,[3]; [20],-16.1%
CC(=O)[C@]1(N)Cc2c(O)c3c(c(O)c2[C@@H](O[C@H]2C[C@H](O)[C@H](O)CO2)C1)C(=O)c1ccccc1C3=O,inhibition,[1]; at 0.5 µM,-4.05% (inactive)
same,inhibition,[1]; [15],-9.33%
same,inhibition,[1]; [16],67%
same,inhibition,[2]; [17],117%
same,inhibition,[2]; at 0.5 µM,13% (inactive)
same,inhibition,[2]; [18],128%
same,inhibition,[3]; at 0.5 µM,25.7% (inactive)
same,inhibition,[3]; [19],27.9%
same,inhibition,[3]; [20],27.1%
CN(C)C/C=C/C(=O)Nc1ccc(C(=O)Nc2cccc(Nc3ncc(Cl)c(-c4c[nH]c5ccccc45)n3)c2)cc1,inhibition,[1]; at 0.5 µM,75.5% (inactive)
same,inhibition,[1]; [15],68.1%
same,inhibition,[1]; [16],91.1%
same,inhibition,[2]; [17],79.9%
same,inhibition,[2]; at 0.5 µM,84.7% (active)
same,inhibition,[2]; [18],86.1%
same,inhibition,[3]; at 0.5 µM,87.2% (active)
same,inhibition,[3]; [19],86.5%
same,inhibition,[3]; [20],83.8%
CCCc1c(OCCCOc2ccc(OCC(=O)O)cc2)ccc(C(C)=O)c1O,period change,[5],-0.235 h (inactive)
same,inhibition,[6],-1% (inactive)
same,fluorescence ratio (interference),[7],1 (inactive)
same,outcome,[8],inactive
same,z-score,[9],1.51 (inactive)
COc1cc(Nc2ncc(F)c(Nc3ccc4c(n3)NC(=O)C(C)(C)O4)n2)cc(OC)c1OC,SSMD,[10],2.8
same,cell count,[10],7530
same,plate-normalised HSF1 focus index,[10],1.18 (inactive)
CN(NC(=O)CC(=O)NN(C)C(=S)c1ccccc1)C(=S)c1ccccc1,SSMD,[10],2.56
same,cell count,[10],6990
same,plate-normalised HSF1 focus index,[10],1.13 (inactive)
CN(CCOc1ccc(C[C@H](Nc2ccccc2C(=O)c2ccccc2)C(=O)O)cc1)c1ccccn1,period change,[5],0.085 h (inactive)
O=C(NOCC(O)CO)c1ccc(F)c(F)c1Nc1ccc(I)cc1F (centres undefined),liver cell % of control,[4],81.2% and 75.1% and 63.7%
same,parasite % of control,[4],153% (inactive) and 268% (inactive) and 132% (inactive)
COc1cc(/C=C(\C#N)C(=O)Nc2nnc(C(F)(F)F)s2)ccc1OCc1ccc(C(F)(F)F)cc1C(F)(F)F,inhibition,[6],-5% (inactive)
same,fluorescence ratio (interference),[7],1 (inactive)
same,outcome,[8],inactive
same,z-score,[9],0.35 (inactive)
C[C@@H](O)[C@@H]1NC(=O)[C@H](CCCCN)NC(=O)[C@@H](Cc2c[nH]c3ccccc23)NC(=O)[C@H](Cc2ccccc2)NC(=O)[C@@H](NC(=O)[C@H](N)Cc2ccccc2)CSSC[C@@H](C(=O)N[C@H](CO)[C@@H](C)O)NC1=O,parasite load remaining,[11],22.8% (inactive)
same,viability,[11],81.5%
same,z-score,[9],0.6 (inactive)
CNC(=O)c1ccc2c(C(=Nc3cccc(CN(C)C)c3)c3ccccc3)c(O)[nH]c2c1,outcome,[12],inactive
NS(=O)(=O)OC[C@@H]1C[C@@H](n2ccc3c(N[C@H]4CCc5ccccc54)ncnc32)C[C@@H]1O,outcome,[12],inactive
CN1CCN(c2ncc(-c3cc(Cl)cc(Cl)c3Cl)c(N)n2)CC1,outcome,[12],inactive
COc1ccc(CNC(=O)Nc2ncc([N+](=O)[O-])s2)cc1,parasite load remaining,[11],31.3% (inactive)
same,viability,[11],94.6%
same,SSMD,[10],1.38
same,cell count,[10],7050
same,plate-normalised HSF1 focus index,[10],1.08 (inactive)
C[N+](C)(C)CC(=O)O,outcome,[8],inactive
O=[N+]([O-])c1ccc(-c2nc(-c3ccc(F)cc3)c(-c3ccncc3)[nH]2)cc1,parasite load remaining,[11],29.6% (inactive)
same,viability,[11],67.5%
same,inhibition,[6],1% (inactive)
same,fluorescence ratio (interference),[7],1 (inactive)
same,outcome,[8],inactive
same,z-score,[9],-0.155 (inactive)
CC(C)(C(=O)NCC(F)(F)C(F)(F)F)C(=O)N[C@@H]1C(=O)Nc2ccccc2-c2ccccc21,outcome,[12],inactive
same,SSMD,[10],3.83
same,cell count,[10],7550
same,plate-normalised HSF1 focus index,[10],1.24 (inactive)
NC(=O)c1nc(F)c[nH]c1=O,inhibition,[1]; at 0.5 µM,1.33% (inactive)
same,inhibition,[1]; [15],5.37%
same,inhibition,[1]; [16],9.87%
same,inhibition,[2]; [17],-6.18%
same,inhibition,[2]; at 0.5 µM,1.49% (inactive)
same,inhibition,[2]; [18],2.48%
same,inhibition,[3]; at 0.5 µM,-3.48% (inactive)
same,inhibition,[3]; [19],-7.39%
same,inhibition,[3]; [20],-5.76%
O=S(=O)(c1cccc2c(I)cccc12)N1CCCNCC1,period change,[5],0.03 h (inactive)
same,survival,[13],70.8 (inactive)
same,parasite load remaining,[11],33.8% (inactive)
same,viability,[11],77.3%
same,inhibition,[6],-1% (inactive)
same,fluorescence ratio (interference),[7],0.9 (inactive)
same,fold fluorescence,[14],13.8 [at 120.1 µM] (inactive)
same,outcome,[8],inactive
same,z-score,[9],-0.91 (inactive)
